ALDH1A1 block: ALDH1A1 (human) enzyme inhibition; P00352; Purified ALDH1A1, NADH fluorescence, propionaldehyde substrate; Potency, µM (series often up to 75.3 µM), inactives show at the highest dose activity, negative = inhibition, most hits filed as inhibitors; 220,000 compounds, 7.3% hits; active = well fitted inhibition curve with a large enough effect, not every such curve was filed as active; inconclusive = small, poorly fitted or top-dose-only effect, or another doubt; inactive = no such curve, though single readings can be large or run the other way;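 note: plate controls were no enzyme wells and a reference inhibitor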
Tau fibril FP: blocks human tau fibril formation measured by polarization | K18 P301L tau heparin fibrillization, Alexa594 FP, 6 h | Potency, µM (series often up to 57.7 µM), without a hit: at the highest dose activity, negative = inhibition, most hits filed as inhibitors | 280,000 compounds, 0.39% hits; note: nearly all actives have a fitted effect of over 55% in size
Target sequence (P10636 561-689 P618L limits assumed): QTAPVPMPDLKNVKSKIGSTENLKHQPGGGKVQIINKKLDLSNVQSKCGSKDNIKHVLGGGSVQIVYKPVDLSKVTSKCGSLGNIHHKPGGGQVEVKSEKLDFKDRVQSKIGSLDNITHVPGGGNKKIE
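FP of Alexa 594-tau after heparin (20 uM) induction. Substrate: human K18 P301L, 15 uM unlabeled, 0.24 uM labeled. Buffer 100 mM sodium acetate pH 7. 6 hr, 37 C.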
HPGD block: HPGD (human) dehydrogenase inhibition; P15428; purified HPGD, NADH fluorescence kinetic, PGE2 substrate; Potency, µM, for the others: at the top dose activity change, negative = inhibition, usual class: inhibitors; 150,000 compounds, 4.3% hits; active = well fitted inhibition curve with a large enough effect, not every such curve was filed as active; inconclusive = small, poorly fitted or top-dose-only effect, or another doubt; inactive = no such curve, though single readings can be large or run the other way
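20 nM HPGD preincubated 15 min at room temperature with compound in 50 mM Tris-HCl pH 8, 0.01% Tween 20. Started with 1 mM NAD+ and 30 uM prostaglandin E2; NADH fluorescence (360/450 nm) read 5 times over 30-s intervals, last minus first.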
Tau fibril ThT: blocks human tau fibril formation measured by thioflavin T; P10636; recombinant tau K18 P301L, heparin-induced fibrillization, ThT fluorescence; Potency, µM (series often up to 57.4 µM), without a hit: at the highest dose activity, negative = inhibition, usual class: inhibitors; 270,000 compounds, 2.1% hits; note: nearly all actives have a fitted effect of over 55% in size
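Using a mix of unlabeled (15 uM) and Alexa 594-labeled (0.24 uM) tau K18 P301L, heparin-triggered fibrillization over 6 hr at 37 C was scored by ThT fluorescence.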
NPSR antagonist: antagonists of human neuropeptide S receptor cAMP signaling | AID 1461 | CHO-NPSR cells, cAMP TR-FRET, antagonist mode | 220,000 compounds, 1% hits | Potency, µM (highest dose often 38.3 µM), inactives show at the highest dose activity change, negative = inhibition, most hits filed as inhibitors; note: nearly all actives have a fitted effect of over 50% in size
Target sequence (Q6W5P4 whole entry, looked up): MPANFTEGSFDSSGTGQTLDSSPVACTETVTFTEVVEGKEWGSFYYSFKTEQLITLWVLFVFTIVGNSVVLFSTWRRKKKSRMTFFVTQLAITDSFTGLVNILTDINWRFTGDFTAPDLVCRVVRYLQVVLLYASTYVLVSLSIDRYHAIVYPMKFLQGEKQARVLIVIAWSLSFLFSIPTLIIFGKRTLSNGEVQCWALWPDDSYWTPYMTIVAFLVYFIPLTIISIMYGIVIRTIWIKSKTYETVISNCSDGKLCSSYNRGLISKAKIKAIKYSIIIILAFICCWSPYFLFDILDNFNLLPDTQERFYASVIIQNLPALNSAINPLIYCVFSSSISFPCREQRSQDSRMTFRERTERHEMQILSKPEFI
Tau fluor counter: counter-screen for tau fibril formation inhibitors | Potency, µM (titrated, usually from 57.7 µM), inactives show top-dose activity change, negative = decrease | 280,000 compounds, 0.93% hits | AID 1463 | tau K18 P301L Alexa594 fluorescence, heparin fibrillization; note: nearly all actives have a fitted effect of over 55% in size
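Human tau K18 P301L (15 uM unlabeled, 0.24 uM Alexa 594-labeled) in 100 mM sodium acetate pH 7 with 20 uM heparin, 6 hr at 37 C. ThT 30 uM added, 1 hr ambient; Alexa 594 FP and total fluorescence read at 555/632 nm.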
* marks the source's active call; other numbers are inactive results; [ ] = another dose, or the depositor's remark. In the library only some 9.5% were active in any assay of this set; here they are far more common. Unless noted, calls come from the whole dose curve; as a rule, active = well fitted curve in the direction sought with a large enough effect; inconclusive = small, poorly fitted or top-dose-only effect, or another doubt; inactive = no such curve, though single readings can be large; an effect the other way counts as inactive or inconclusive. Unless noted, % is set by controls: 0 for no effect and ±100 for the full control effect; potency is the fitted concentration of half-maximal effect.

What do the screens show for `CCS(=O)(=O)N1CCC(C(=O)N2CCc3ccccc3C2)CC1`?
ALDH1A1 block: -11%; Tau fibril FP: inconclusive; Tau fibril ThT: inconclusive; NPSR antagonist: -17%[46.1 µM]; Tau fluor counter: 16µM*[quencher]

How did O=c1c(Cl)c(NCC2CCCO2)cnn1C12CC3CC(CC(C3)C1)C2 (stereo unspecified) do in these assays?
ALDH1A1 block: 18µM*; Tau fibril FP: 10%; Tau fibril ThT: -4%; NPSR antagonist: -5%; Tau fluor counter: -4%

What do the screens show for `CSC1=NCCN1C(=O)c1ccc(C)cc1`?
ALDH1A1 block: -3%; Tau fibril FP: 5%; Tau fibril ThT: -3%; NPSR antagonist: 24%; Tau fluor counter: -3%

What do the screens show for `CCOC(=O)CON1C(=O)c2ccccc2C1=O`?
ALDH1A1 block: 8%; Tau fibril FP: 2%; HPGD block: -3%; Tau fibril ThT: -3%; NPSR antagonist: -2%[46.1 µM]; Tau fluor counter: -3%

How did COc1ccc(NC(=O)N2CCCC3(CCN(C(=O)c4cc(C(F)(F)F)cc(C(F)(F)F)c4)CC3)C2)cc1 do in these assays?
ALDH1A1 block: 2%; HPGD block: -7%

Results for Cc1nn(-c2ccc(N3CCCC3)nn2)c(C)c1CCC(=O)N1CCN(c2ccc(F)cc2)CC1 ?
Tau fibril FP: 6%; Tau fibril ThT: inconclusive; Tau fluor counter: 10%

Results for Cc1cc(C)n(C(=O)CNC(=O)CCc2ccccc2)n1 ?
ALDH1A1 block: 5%; Tau fibril FP: 5%; HPGD block: 16µM*; Tau fibril ThT: 2%; NPSR antagonist: -10%[46.1 µM]; Tau fluor counter: -3%

How did CCCC(=O)Nc1ccc(Sc2ccc([N+](=O)[O-])cc2)cc1 do in these assays?
ALDH1A1 block: -15%; Tau fibril FP: inconclusive; HPGD block: 18µM*; Tau fibril ThT: -22%; NPSR antagonist: -24%[46.1 µM]; Tau fluor counter: inconclusive

Results for O=[N+]([O-])c1ccc(N2CCCCC2)nc1N1CCCCC1 ?
ALDH1A1 block: 0.32µM*; Tau fibril FP: 0%; Tau fibril ThT: inconclusive; NPSR antagonist: 36%; Tau fluor counter: -22%

What do the screens show for `Cc1ccc(-c2cc(C(F)F)n3ncc(C(=O)Nc4c(C)nn(Cc5ccccc5Cl)c4C)c3n2)cc1`?
ALDH1A1 block: 12%; Tau fibril FP: 11%; HPGD block: -11%; Tau fibril ThT: inconclusive; NPSR antagonist: 4µM*; Tau fluor counter: -8%

Results for COC(=O)[C@@]1(Cc2ccccc2)[C@H]2c3cc(C(=O)N4CCCC4)[nH]c3C[C@H]2CN1C(=O)c1ccccc1 ?
ALDH1A1 block: -3%; Tau fibril FP: 4%; HPGD block: -7%; Tau fibril ThT: -10%; Tau fluor counter: 1%

How did CCOC(=O)N1CCN(CC(=O)Nc2ccc(Oc3ccccc3)cc2)CC1 do in these assays?
ALDH1A1 block: 25µM*; Tau fibril FP: -8%; HPGD block: -3%; Tau fibril ThT: -12%; NPSR antagonist: -20%[46.1 µM]; Tau fluor counter: inconclusive

What do the screens show for `Cc1cccc(OCC(=O)Nc2cccc(C(=O)NCC(C)C)c2)c1`?
ALDH1A1 block: 14%; Tau fibril FP: -10%; HPGD block: -13%; Tau fibril ThT: -8%; NPSR antagonist: 10%; Tau fluor counter: 0%

How did Cc1nc(SCC(=O)Nc2ccc(Br)cc2)[nH]c(=O)c1Cc1ccccc1 do in these assays?
Tau fibril FP: inconclusive; Tau fibril ThT: inconclusive; Tau fluor counter: -22%

What do the screens show for `COc1ccc(OCC(=O)Nn2c(-c3ccc(OC)cc3)nc3ccccc3c2=O)cc1`?
ALDH1A1 block: inconclusive; Tau fibril FP: -3%; HPGD block: -13%; Tau fibril ThT: 5%; NPSR antagonist: 13%; Tau fluor counter: 6%

How did O=C(Nc1ccccc1)N1CC[C@@]2(CCCN(C(=O)c3cccc(F)c3)C2)C1 do in these assays?
ALDH1A1 block: -3%; HPGD block: -1%

Results for CCOc1ccc(NC(=O)CN2CCN(CC(=O)Nc3cc(OC)cc(OC)c3)CC2)cc1 ?
ALDH1A1 block: 11µM*; Tau fibril FP: 4%; HPGD block: -11%; Tau fibril ThT: -7%; NPSR antagonist: -17%[46.1 µM]; Tau fluor counter: 1%

How did C[C@H](C(=O)O)c1cccc(Oc2ccccc2)c1 do in these assays?
ALDH1A1 block: 4%[20.9 µM]; HPGD block: -9%

Results for Cc1nc2c(C)cccc2cc1C(=O)N/N=C/c1cccnc1 ?
ALDH1A1 block: 6%; Tau fibril FP: 7%; HPGD block: -10%; Tau fibril ThT: -13%; NPSR antagonist: 10%; Tau fluor counter: -5%

How did C=CCn1c(O)c(N=NC(=S)Nc2ccccc2F)c2ccccc21 do in these assays?
ALDH1A1 block: 28µM*; Tau fibril FP: 6%; Tau fibril ThT: inconclusive; NPSR antagonist: -34%; Tau fluor counter: inconclusive

How did O=C(CSc1nc2c(c(=O)[nH]1)CCC2)Nc1cccc(Cl)c1 do in these assays?
ALDH1A1 block: 0%; Tau fibril FP: -11%; HPGD block: 14µM*; Tau fibril ThT: -6%; NPSR antagonist: -15%[46.1 µM]; Tau fluor counter: -7%

Results for COc1ccccc1N1CCN(/N=C/c2cc(OC)c(O)c(OC)c2)CC1 ?
ALDH1A1 block: 16µM*; Tau fibril FP: 9%; HPGD block: inconclusive; Tau fibril ThT: 8%; NPSR antagonist: -3%; Tau fluor counter: 8%

Results for Cc1noc(NS(=O)(=O)c2ccc(NC(=O)COc3ccccc3)cc2)c1C ?
ALDH1A1 block: 14%; Tau fibril FP: 1%; HPGD block: 0%; Tau fibril ThT: 2%; NPSR antagonist: -4%[46.1 µM]; Tau fluor counter: 1%

How did O=C1COc2ccc(C(=O)C[n+]3cccc(O)c3)cc2N1 do in these assays?
ALDH1A1 block: 20µM*; Tau fibril FP: -3%; Tau fibril ThT: -4%; NPSR antagonist: -31%; Tau fluor counter: -2%

Results for C[C@@]1(C(=O)O)NCCc2cc(O)c(O)cc21 ?
ALDH1A1 block: inconclusive; Tau fibril FP: inconclusive; HPGD block: inconclusive; Tau fibril ThT: 25µM*; Tau fluor counter: inconclusive

How did CCCCCCCCCCCCCCCC(=O)OCC(O)C1OC(=O)C(O)=C1O (stereo unspecified) do in these assays?
ALDH1A1 block: -9%; Tau fibril FP: -16%; HPGD block: -14%; Tau fibril ThT: inconclusive; Tau fluor counter: -13%

What do the screens show for `C/C(=N\Nc1ccc(C(=O)O)cc1)c1nc2ccccc2n1C`?
ALDH1A1 block: 5%; Tau fibril FP: 13%; HPGD block: 16µM*; Tau fibril ThT: inconclusive; NPSR antagonist: 0%; Tau fluor counter: -7%

Screening data from PubChem.
